Screening data from PubChem BioAssay.
GIRK2 activator = activators of NPY4-receptor-primed GIRK2 channels, summary, cell-based, HEK293, thallium flux | G protein-activated inward rectifier potassium channel 2 (Homo sapiens), P48051 | HEK293 GIRK2/NPY4 cells, thallium flux fluorescence | activation (% efficacy), % for hits at 37.5 µM | 34,000 tested, under 10 active | AID 1259324, 2017;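 active = primary screen hit, no activity in plain HEK293 cells, and in GIRK2-only cells above 5% efficacy rising with concentration; inactive = the rest, including fluorescent compounds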;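 also: efficacy is normalized control-subtracted fluorescence 15 s after thallium addition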
AMPAR-TARP mod = modulators of GluA2-stargazin AMPA receptor complexes, primary screen, cell-based, membrane potential dye; AID 1259245, 2017; 40,000 tested, 3.5% active; HEK293 GluA2+stargazin, membrane potential dye (FDSS), glutamate EC50; hits were called plate by plate, in both directions; Voltage-dependent calcium channel gamma-2 subunit (Mus musculus) + Glutamate receptor 2 …; calls only at 30 µM;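 active = any of four per-well response measures lying three or more SD from its plate-wide compound average, in either direction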
Each line names hits and unclear results; the compound was inactive in the other large screens. The full list was thinned out, with hits kept by preference.

O=C(NCC(F)(F)F)C1CCN(C(=O)CSCc2ccccc2)CC1	none (no result: AMPAR-TARP mod)
COc1ccc(-c2cc(=O)n(CC(=O)Nc3ccc(F)c(Cl)c3)cn2)cc1	none (no result: AMPAR-TARP mod)
CCN(CC)CCSc1ccnc2c1c(=O)n(C)c(=O)n2C	AMPAR-TARP mod active
COc1cc(/C=C/C(=O)NCC(O)(c2ccccc2)C2CC2)cc(OC)c1OC (centres undefined)	none (no result: GIRK2 activator)
NC(=O)C1CCN(C(=O)Cc2cc(-c3cc4ccccc4o3)on2)CC1	AMPAR-TARP mod active
O=C(NCC(O)c1ccsc1)C1CC1 (centres undefined)	none
Cc1cccc(OCC(O)Cn2c(N3CCN(c4ccccc4)CC3)nc3c2c(=O)n(C)c(=O)n3C)c1 (centres undefined)	none (no result: GIRK2 activator)
COc1cc(-c2ccc(SCC(=O)N3CCC(C)CC3)nn2)cc(OC)c1OC	none
CC(C)Sc1ccc(C(=O)Nc2nnc(-c3ccncc3)o2)cc1	none
CC(=O)Nc1ccc(S(=O)(=O)Nc2ccc3c(c2)N(C(=O)C2CC2)CC3)cc1	none
CS(=O)(=O)Nc1cccc(NC(=O)Cn2cnc(-c3cccs3)cc2=O)c1	none
CCOc1ccc(S(=O)(=O)NCC2CCN(c3ccccn3)CC2)cc1F	none
Cc1noc(C)c1CC(=O)NC1CC(=O)N(C)C1 (centres undefined)	none (no result: AMPAR-TARP mod)
O=C(NCC(c1ccco1)N1CCOCC1)NC1CCCCC1 (centres undefined)	none
CC(=O)N1CCN(c2oc(-c3ccccc3C)nc2S(=O)(=O)c2ccc(C)cc2)CC1	AMPAR-TARP mod active
O=C(Nc1nc(C(=O)N2CCc3ccccc3C2)co1)c1ccco1	AMPAR-TARP mod active
O=C(Cc1c[nH]c2ccccc12)N1CCN(c2ccc(N3CCCC3)nn2)CC1	AMPAR-TARP mod active
COc1ccc(CCC(=O)Nc2cc(-n3c(C)nc4ccccc4c3=O)ccc2F)cc1	none
O=C(NCC(c1ccsc1)N1CCCCCC1)c1c(F)cccc1Cl (centres undefined)	AMPAR-TARP mod active
COc1ccc(S(=O)(=O)CCCC(=O)Nc2nc(-c3ccc(Cl)s3)cs2)cc1	none
O=C(NCc1n[nH]c(=O)c2ccccc12)c1ccc(=O)[nH]c1	none
CCC(CO)NC(=O)C(=O)Nc1cc(F)ccc1F (centres undefined)	none
Cc1cn2c3c(=O)n(Cc4ccccc4F)c(=O)n(C)c3nc2n1CCCN(C)C	AMPAR-TARP mod active
CCOc1ccc(NC(=O)Nc2ccc(C)c(N3CCCCC3=O)c2)cc1	none
OC(COC1CCCC1)CN1CCN(c2ccc(F)cc2)CC1 (centres undefined)	none
Cc1ccc([N+](=O)[O-])cc1NC(=O)c1ccc(=O)n(Cc2cccc(C(F)(F)F)c2)c1	none
O=C(NCC1CCN(C(=O)Oc2ccccc2)CC1)C(=O)Nc1ccc(F)c(Cl)c1	none
O=C(NCc1cccs1)C(=O)NCC1CCN(Cc2cccs2)CC1	none
CC(c1ccccc1)n1c(C2CC(=O)N(C(C)(C)C)C2)nc2ccccc21 (centres undefined)	AMPAR-TARP mod active (no result: GIRK2 activator)
COc1ccc(CCNC(=O)CC2CCCCN2S(=O)(=O)c2ccccc2)cc1 (centres undefined)	none (no result: GIRK2 activator)
COc1ccc(C)cc1NC(=O)c1cc2c(=O)n3cc(C)ccc3nc2n1Cc1ccccc1	AMPAR-TARP mod active
Cc1ccc(S(=O)(=O)N(CC(O)CNCCC(=O)O)c2ccc(F)cc2)cc1 (centres undefined)	none
CSc1cccc(NC(=O)C(=O)Nc2ccc(C)cc2)c1	none (no result: GIRK2 activator)
Cc1ccc2nc3c(cc(C(=O)NCC(=O)OC(C)C)n3Cc3ccccc3)c(=O)n2c1	none
COc1cc2cc(CNc3ccccc3)c(=O)n(CC(=O)Nc3cccc(Cl)c3C)c2cc1OC	AMPAR-TARP mod active (no result: GIRK2 activator)
CC(C)c1nnc(C2CCN(S(=O)(=O)c3ccc4c(c3)CCCC4)CC2)o1	AMPAR-TARP mod active
COc1ccc(C)cc1S(=O)(=O)Nc1ccc2c(c1)N(C(=O)C(C)(C)C)CC2	none
Cc1ccc(S(=O)(=O)N2CCCc3ccc(NS(=O)(=O)c4ccc(F)cc4)cc32)cc1	AMPAR-TARP mod active
O=c1c2nnn(Cc3ccc(F)cc3)c2ncn1Cc1ccc(C(F)(F)F)cc1	none (no result: GIRK2 activator)
COc1cccc(NC(=O)NCCn2nc(-c3ccco3)ccc2=O)c1	none
Cc1nnsc1C(=O)N1CC(c2nc(-c3ncccn3)no2)C1	none (no result: GIRK2 activator)
CC(C)C(=O)Nc1ccc(S(=O)(=O)NCCC(O)c2cccs2)cc1 (centres undefined)	none
COc1ccc(Cc2nnc(C3CCN(C(=O)c4cccc(N(C)C)c4)CC3)s2)cc1	none
COc1cc(S(=O)(=O)NCCNc2cc(-n3cccn3)ncn2)c(C)cc1C	none
Cc1cnc2c(c1SCCN1CCCCC1)c(=O)n(C)c(=O)n2C	AMPAR-TARP mod active
CCOC(=O)Cn1c(=O)c2c(nc3n(-c4cc(C)cc(C)c4)c(C)c(C)n23)n(C)c1=O	none (no result: GIRK2 activator)
Cn1c(=O)c2c(nc3n2CC(c2ccc(F)cc2)=NN3CC(=O)O)n(C)c1=O	none (no result: GIRK2 activator)
CS(=O)(=O)N1CCC(Cn2c(C(F)(F)F)nc3ccccc32)CC1	none
O=C(c1cc2cc([N+](=O)[O-])ccc2s1)N(CCN1CCOCC1)c1nc2ccc(F)cc2s1	AMPAR-TARP mod active (no result: GIRK2 activator)
Cn1cccc1C(CNC(=O)C(=O)Nc1ccc2c(c1)OCO2)N1CCCCCC1 (centres undefined)	none
O=C(NC1CCCCCC1)c1n[nH]c2ccccc12	none (no result: GIRK2 activator)
CCc1ccc(OCC(=O)NCCC2=CCCCC2)cc1	AMPAR-TARP mod active
COc1ccc(-c2nnc(NC(=O)Cc3ccc(SC)cc3)o2)c(OC)c1	AMPAR-TARP mod active (no result: GIRK2 activator)
COc1cc2cc(CNc3ccc(C)cc3)c(=O)n(CC(=O)Nc3cccc(Cl)c3)c2cc1OC	none
COc1ccc(S(=O)(=O)CC(=O)Nc2ccc3c(c2)C(=O)NC3=O)cc1	none
CCN(C(=O)C1CCN(c2ccc(-c3ccccc3OC)nn2)CC1)C1CCCCC1	AMPAR-TARP mod active
COc1ccc(NC(=O)Cn2nc(SC)c(S(=O)(=O)c3ccc(OC)cc3)c2N)cc1	none (no result: GIRK2 activator)
COC(=O)c1sccc1S(=O)(=O)N(CC(=O)Nc1ccccc1OC)c1ccccc1	none
CCCCCCOC(=O)C1=C(C)NC(=O)NC1c1ccccc1OCC (centres undefined)	none (no result: GIRK2 activator)
CCc1ccc(NCc2cc3cc4c(cc3n(CC(=O)Nc3cc(C)ccc3C)c2=O)OCCO4)cc1	none
Cc1cccc(C(=O)N2CCC3(CC2)CC(=O)c2ccccc2O3)c1	AMPAR-TARP mod active (no result: GIRK2 activator)
O=C(Cc1csc(Nc2ccccc2)n1)NCCc1c[nH]c2ccccc12	AMPAR-TARP mod active
COc1ccc(C(=O)NC(=S)N2CCOCC2)cc1I	none (no result: GIRK2 activator)
COc1ccc(S(=O)(=O)N2CCCc3cc(NS(=O)(=O)c4cccc(C)c4)ccc32)cc1	AMPAR-TARP mod active (no result: GIRK2 activator)
CC1CN(C(=O)CSc2ccnc3c2c(=O)n(C)c(=O)n3C)CC(C)O1 (centres undefined)	AMPAR-TARP mod active
O=C1CC(NC(=O)c2ccc(Br)o2)CN1 (centres undefined)	none (no result: AMPAR-TARP mod)
CCc1cnc2c(c1SCC(=O)N1CCN(c3ccccc3)CC1)c(=O)n(C)c(=O)n2C	none
O=C(NCCC(c1ccccc1)c1ccccc1)C(=O)Nc1ccc2c(c1)OCO2	none (no result: GIRK2 activator)
CC(C)(C)C(=O)Nc1sc2c(c1C#N)CCN(Cc1ccccc1)C2	AMPAR-TARP mod active
COc1cc(/C=C2/SC(=S)N(c3ccc(C)c(C)c3)C2=O)ccc1O	none (no result: GIRK2 activator)
